Laboratory results published in PubChem BioAssay (NCATS).
Results filed as inconclusive are left out. Unmarked numbers belong to inactive results. Calls of active or inactive are those of the source. Calls come from the whole dose curve; as a rule, active = well fitted inhibition curve with a large enough effect; inconclusive = small, poorly fitted or top-dose-only effect; inactive = flat fitted curve, though single readings scatter.

Biological target: Calcium and integrin-binding protein 1 (Homo sapiens) (UniProt Q99828)
Experiment: Primary qHTS for Identification of Calcium Integrin Binding Protein 1 (CIB1) Competitor (AID 1508620); note: top concentration of the series differs between compounds
Settings: CIB1-GST / FITC-alphaIIb peptide fluorescence polarization; series mostly up to 114 µM; activity change, negative = inhibition: at the top concentration
Outline: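 Fluorescence polarization competition: GST-tagged CIB1 (1 uM final) preincubated with compound 15 min at room temperature, then FITC-labelled alphaIIb peptide (100 nM final) added. After 15 min at room temperature, polarization read at Ex 480/Em 540.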
% is set by controls: 0 for no effect and ±100 for the full control effect.

Chain of Calcium and integrin-binding protein 1 (Homo sapiens) (Q99828 whole entry, looked up): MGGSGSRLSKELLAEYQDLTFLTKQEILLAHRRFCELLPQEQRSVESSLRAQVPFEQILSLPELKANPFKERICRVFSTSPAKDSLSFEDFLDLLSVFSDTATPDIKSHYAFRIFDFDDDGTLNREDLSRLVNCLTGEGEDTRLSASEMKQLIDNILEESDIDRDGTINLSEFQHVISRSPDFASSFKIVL

Row | SMILES | activity change, negative = inhibition | Potency
1 | CS(=O)(=O)Nc1cccc(-c2cc(F)c(S(=O)(=O)N3CCN(S(=O)(=O)c4ccc5c(c4)OCCO5)CC3)cc2F)c1 | -17.9% | –
2 | Fc1ccc(-c2noc(CCCCSc3nnc(-c4cccc5ccccc45)o3)n2)cc1 | – | inactive
3 | CS(=O)(=O)c1ccc(C(=O)OCC(=O)N2CCN(C3CCCCC3)CC2)cc1[N+](=O)[O-] | -19.2% | –
4 | Cc1cc(C)nc(NC(=S)N2CCN(c3nc4ccccc4o3)CC2)c1 | -3.85% | –
5 | CC(=O)NC(c1cc(Cl)c2cccnc2c1O)C1CC1 (centres undefined) | -18.6% | –
6 | NC(=O)C1CCN(c2nc(-c3ccc(Oc4ccccc4)cc3)cs2)CC1 | -0.992% | –
7 | COc1ccc(C2Nc3ccccc3C(=O)N2Cc2ccccc2)cc1COc1ccc(F)cc1 (centres undefined) | 2.42% | –
8 | CCOC(=O)c1ccc(-c2ccc3ncnc(NCc4ncc[nH]4)c3c2)o1 | -5.02% | –
9 | O=S(=O)(c1ccc2c(c1)OCCO2)N1CCN(S(=O)(=O)c2ccc(Br)cc2F)CC1 | -1.54% | –
10 | C[C@H](N)C(=O)Nc1cccc(-c2nn3c(=O)cc(N4CCNCC4)nc3s2)c1 | 4.28% | –
11 | Cc1cc(C)nc(NC(=S)N2CCN(c3ccc4ccccc4n3)CC2)c1 | -3.3% | –
12 | FC(F)(F)c1ccc(-c2ccc(CNc3nc(-c4ccccc4C(F)(F)F)nc4ccccc34)cc2)cn1 | 3.69% | –
13 | NNc1ccc(NC(=O)c2cccs2)cn1 | -18.6% | –
14 | Nc1nnc(-c2ccc3ccccc3c2)o1 | 5.86% | –
15 | N#Cc1nc(NCC(F)F)c2ncn(-c3cc(F)cc(F)c3)c2n1 | 5.7% | –
16 | O=C(Nc1ccc2c(c1)OCO2)Nc1nnc(-c2ccncc2)s1 | -0.369% | –
17 | COc1cc(OC)c(C(CC(=O)N2CC(C)CC(C)C2)c2ccc3c(c2)OCO3)c(OCC#N)c1 (centres undefined) | 3.82% [at 228 µM] | –
18 | Oc1ccc(CNc2ccc(F)cc2Cl)c2cccnc12 | 18.8% | –
19 | CN1CCN(Cc2cc(COCc3ccccc3)c3cccnc3c2O)CC1 | -6.17% | –
20 | O=C(/C=C/c1ccc(Cl)cc1)Nc1cccc([S+](=O)([O-])Nc2ccccc2F)c1 | – | inactive

Row | SMILES | activity change, negative = inhibition | Potency
21 | Cc1cc2c(s1)c1cnn(Cc3ccc(C(C)C)cc3)c(=O)c1n2C | 1.25% | –
22 | O=C(CSc1nnc(-c2cccc([S+](=O)([O-])N3CCCC3)c2)n1-c1ccccc1)Nc1cccc(F)c1 | 3.76% | –
23 | COc1ccc(-c2nc3ccccc3c(=O)n2Cc2ccccc2)cc1OCc1ccc(NC(C)=O)cc1 | 1.17% | –
24 | O=S(=O)(NC[C@@H]1CCC[C@H](CNS(=O)(=O)c2c(F)cccc2F)C1)c1ccc2c(c1)OCCO2 | – | inactive
25 | COc1cccc(CNc2ccc(S(=O)(=O)Nc3cccs3)cc2)c1O | -1.7% [at 30.2 µM] | –
26 | Cc1ccc(NS(=O)(=O)c2ccc3c(c2)CCC(=O)N3)cc1 | 2.43% | –
27 | CCOC(=O)c1cccc(-n2cccc2/C=C2\NC(=O)N(CC(=O)O)C2=O)c1 | 3.97% | –
28 | NC(=O)c1c(NC(=O)c2ccncn2)sc2c1CCCC2 | – | inactive
29 | O=C(Nc1cccc(C(=O)O)c1)Nc1nnc(-c2ccncc2)s1 | -0.69% | –
30 | CC(C)(C)OC(=O)Cc1nnc(-c2nc3ccccc3[nH]2)o1 | -4.45% | –
31 | COc1cc(NC(=O)C(OC(=O)CNC(=O)c2ccccc2)c2ccccc2)cc(C(F)(F)F)c1 (centres undefined) | -2.04% | –
32 | Cc1c(Cl)cccc1NS(=O)(=O)c1cc2c(cc1F)NC(=O)CC2 | -2.03% | –
33 | CN(C)C(=O)C1CCN(c2nc(-c3ccc(Br)cc3)cs2)CC1 | -0.667% | –
34 | Cc1ccc(NC(=O)CN2C(=O)N/C(=C\c3cccn3-c3ccc(C(=O)NC#N)cc3)C2=O)cc1 | 8.03% | –
35 | O=C(Nc1ccc(-c2nc3ccccc3[nH]2)cc1)c1ccc2c(c1)OCCO2 | 5.01% | –
36 | O=C(Nc1ccccn1)c1sc2ccccc2c1Cl | 2.81% | –
37 | COc1cc(OC)cc(-c2nnc3n2N=C(c2c(OC)cccc2OC)CS3)c1 | 5.77% | –
38 | Nc1ccccc1C(=O)NCc1ccco1 | 4.95% | –
39 | Cc1ccc(NC(=O)CN2C(=O)N/C(=C\c3cccn3-c3ccc(C(=O)O)cc3)C2=O)cc1 | – | inactive
